This excerpt belongs to a sample that is enriched for hits.
Pf Dd2 growth: qHTS Primary assay for Inhibitors of Plasmodium falciparum Dd2 growth in vitro; Potency, µM (top dose mostly 28.9 µM), most hits filed as inhibitors; P. falciparum Dd2 growth, SYBR Green, 72 h; AID 1347417, 2020; 120,000 tested, 4.3% active; active = well fitted inhibition curve with a large enough effect; note: nearly all actives have a fitted effect of over 65% in size
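Readout: SYBR Green fluorescence, 485 nm excitation, 535 nm emission, after ~16 h lysis at 37C. Before that, Dd2-infected red cells (2.5% hematocrit) grew 72 h with compound, 29 uM top final concentration.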
Large screens that a line does not name were inactive.

O=C(C1COc2ccccc2O1)N(Cc1cccnc1)c1nc2c(Cl)cccc2s1 (stereo not given)	none
CCOC(=O)CC(NC(=O)CCc1c(C)nc2c(c(C)nn2-c2ccc(C)c(C)c2)c1C)c1ccc(C)cc1 (stereo not given)	Pf Dd2 growth 4.47µM
COCCN1CCCN(C(=O)c2ccoc2)c2ccccc21	none
O=C(c1ccccc1OCC1CCCN(Cc2ccc(O)c(F)c2)C1)N1CCCCC1 (stereo not given)	none
Cc1cc(N2CCCCC2)nc2ccc(NC(=O)c3cccc(F)c3)cc12	none
COc1ccc(CCC2CCCN(S(=O)(=O)N(C)C)C2)cc1 (stereo not given)	none
COc1cccc(CC(=O)N2CCn3c(nnc3[C@@H]3C[C@@H](O)CN3C(C)C)C2)c1	none
O=C(c1cc(F)ccc1F)N1CCCC(Cc2nc(C3CCOCC3)no2)C1 (stereo not given)	none
Cc1cn2nc(C(=O)NCc3cccc(C(F)(F)F)c3)cc2c(=O)[nH]1	none
O=C(c1ccc(C(F)(F)F)cc1)N1CCn2c(nn(-c3ccc(F)cc3F)c2=O)C1	none
Cc1cc(C(=O)N2CCC3(CC2)CC(N2CCN(CC(C)C)CC2)CCO3)n[nH]1 (stereo not given)	none
COCCNc1cc(-c2cc(C(F)(F)F)ccn2)c2cc[nH]c2n1	Pf Dd2 growth 10µM
CN1Cc2c(cc(N3CCOCC3)nc2-c2ccccc2OC(F)(F)F)C1=O	none
CC(C)C12CN3CC(C(C)C)(CN(C1)C3c1ccccn1)C2=O (stereo not given)	Pf Dd2 growth 8.91µM
O[C@@H]1C[C@@H](c2nc(-c3ccc(F)cc3)no2)N(Cc2ccncc2)C1	none
N#Cc1ccc(C(=O)Nc2ccc3c(N4CCCCC4)ncnc3c2)cc1	Pf Dd2 growth 8.91µM
CCc1noc(-c2cn(C3CCN(C(=O)c4ccc(Cl)s4)CC3)nn2)n1	none
OCC1(Cc2ccccc2C(F)(F)F)CCNCC1	none
COc1cccc(C(=O)N2CCN(c3cc(C(F)(F)F)nc(C)n3)CC2)c1OC	none
COc1ccc(C(=O)N2CCC[C@H]2c2nc(-c3ccc(OC)c(OC)c3)no2)cc1	none
CCNC(=O)N1CCCCCC1c1nc(C2CC2)no1 (stereo not given)	none
COCCN1CCC(N2CCN(C(=O)c3ccc(F)cc3)CC2)C1=O (stereo not given)	none
COCCN1C(=O)c2ccccc2C(C(=O)Nc2nc(C)c(C)s2)C12CCCC2 (stereo not given)	Pf Dd2 growth 7.9µM
CCCCN1C(=O)C(O)(c2c(C)[nH]c3ccccc23)c2ccccc21 (stereo not given)	none
Cc1cc(C)c(NC(=O)Cn2cccc2-c2nc(-c3ccccc3)no2)c(C)c1	none
CCCNC(=O)N(C1CCOCC1)C1CCN(C(=O)c2cccc(F)c2)CC1	none
CCOCCOC1CCN(C(=O)c2sccc2C)CC1	none
NS(=O)(=O)c1ccc(C(=O)NCCn2cccn2)cc1	none
CN1CCC(N2CCN(S(=O)(=O)c3cccc(F)c3)CC2)C1=O (stereo not given)	none
COC(=O)[C@@H]1Cc2c([nH]c3ccccc23)[C@@H]2C[C@@H](NCCNC(C)=O)C[C@@H](c3ccc(F)c(F)c3)N12	none
CC(C)(C)C1CCC2(CC1)NC(=O)N(CC(=O)NC1CCc3ccccc31)C2=O (stereo not given)	none
Cc1ccc(NC(=O)c2nnn(Cc3ccccc3)c2N)cc1C	none
O=C1C(OCC2CC2)C2(CCCCC2)N1C1CCN(Cc2cccnc2)CC1 (stereo not given)	Pf Dd2 growth 8.9µM
COc1cccc(CC(=O)NC2CCCN(c3cc(-c4ccc(F)cc4)[nH]n3)C2)c1 (stereo not given)	none
O=C(Nc1ccccc1)Nc1ccc([C@H]2OCC(=O)N(Cc3ccc(F)cc3)[C@@H]2CO)cc1	none
COC[C@@H]1CN(Cc2cc(C)nn2C)C[C@H]1C(=O)NC1CC1	none
CCCN1C(=O)C(CC(=O)N2CCCC(C)C2)Sc2ncccc21 (stereo not given)	none
O=C(CSc1nc2c([nH]c3ccccc32)c(=O)n1-c1ccccc1)Nc1ccc2c(c1)OCO2	Pf Dd2 growth 11.2µM
CC(=O)Nc1ccc(CN2CCC[C@H]2c2nc(-c3ccc(N4CCC(C(N)=O)CC4)nc3)no2)cc1	none
CN1CCN(c2ncnc3c2cnn3-c2cccc(Cl)c2)CC1	none
CN(CC1CCOCC1)C(=O)c1ccc(Cl)s1	none
c1ccc(Nc2cc3c(cn2)CN(Cc2c[nH]c4ccccc24)CCN3)cc1	Pf Dd2 growth 4.47µM
C1CC(Cc2nc(C3CC3)n[nH]2)CN1 (stereo not given)	none
CC(C)N1C[C@H](O)C[C@H]1c1nnc2n1CCN(C(=O)c1ccccc1)CC2	none
COc1ccc(C(=O)N2CCC3(CC2)NC(=O)N(c2ccccc2)N3)cc1	none
O=C(Nc1ccc2[nH]ccc2c1)c1cnc2c(c1)N([S+](=O)([O-])c1cccnc1)CCC2	none
CCN(CC1CCCN(CCc2cccc(OC)c2)C1)C(=O)CN1CCCC1=O (stereo not given)	none
Cc1noc([C@H]2CCN(C(=O)NCc3ccc(F)cc3)C[C@H]2NC(=O)C2CCOCC2)n1	none
O=C1CCN(C(=O)c2ccccc2)CCCC(C(=O)NCCCn2cccn2)CCN1 (stereo not given)	none
C=CCn1cc2c3c(cccc31)[C@H](CC(C)C)N[C@H](C(=O)N1CCOCC1)C2	none
O=C(COc1ccccc1)NCCC1CCN(C(=O)Nc2ccccc2)CC1	Pf Dd2 growth 11µM
CC(C)(C)C(=O)N1CCC2(CC1)C(=O)NCN2Cc1ccc(Cl)cc1	none
CC1=C[C@@H](CN2CCC(O)CC2)[C@H](C(C)C)C[C@H]1Cc1nnc(C)o1	none
OC1(CN2CCC(CCn3cccn3)CC2)CCNC1 (stereo not given)	none
COc1ncccc1C(=O)N1C[C@@H](CN2CCCCC2)[C@@H](CO)C1	none
COc1ccc2nc(N(Cc3cccnc3)C(C)=O)sc2c1	none
COCCOC1CCOC2(CCN(C(=O)Nc3ccccc3F)CC2)C1 (stereo not given)	Pf Dd2 growth 13µM
O=C(Nc1ccc2c(c1)CCC2)c1nnn2c1COC(c1ccc(F)cc1)C2 (stereo not given)	none
Cc1noc(C)c1-c1cc2cc(C(C)C)oc2c(NC(C)C)n1	none
CC(C)C[C@@H]1N[C@H](C(=O)NC2CCC2)Cc2c[nH]c3cccc1c23	none
Cc1ccc(Br)c(C(=O)NCc2ccnc3[nH]ccc23)c1	none
COCCCNC(=O)C1CCN(Cc2nc(-c3ccc(OC)c(OC)c3)oc2C)CC1	none
CC(C)c1ccc(CC(=O)N2CCCc3ncc(C(=O)Nc4ccccn4)cc32)cc1	Pf Dd2 growth 7.9µM

Bioassay records from PubChem BioAssay.
